Only some compounds are listed: those with a hit (about 27% of all), similar ones and a draw of the others.
Pyk2 oligo antag: antagonists of human Pyk2 oligomerization; Q293 cells, Pyk2 FERM NanoBiT luminescence; active compounds read low; z-score (the deposit names both 25 µM and 10 µM); 99,000 tested, 0.83% active; Q14289; AID 1347419;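 active means Z-score of -3 or lower, scaled per plate to the spread of control and sample wells; inactive means z-score above -3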;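 further: negative z-score means lost luminescence so less FERM oligomerization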
CYP2C9 act: increases human cytochrome P450 2C9 activity. P11712. recombinant CYP2C9, luciferin-H conversion, luminescence; active compounds read high; factor 1 = untreated enzyme, 0 = blocked. activation factor at 5 µM. 96,000 tested, 1.4% active. AID 1024;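 active means activation factor of 2 or more for CYP2C9 at a 5 µM dose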;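 further: 0 = sulfaphenazole-blocked wells and 1 = vehicle-only wells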
CYP2C9 inh: human CYP2C9 inhibition. CYP2C9 Supersomes, luciferin-H conversion, luminescence. 96,000 tested, 20% active. P11712. inhibition, % at 5 µM. AID 777;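 active means blocking of liver enzyme CYP2C9 beyond about 50% at 5 µM, limit read from the data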
CYP2C19 act: cytochrome P450 2C19 (human) activation | activation factor at 5 µM | AID 1025 | recombinant CYP2C19, luciferin-H EGE luminescence; active compounds read high; 0 = fully inhibited enzyme, 1 = untreated enzyme | P33261 | 96,000 tested, under 10 active;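 active means activation factor of at least 2 at 5 µM in the primary screen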;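 further: 0 = wells with 2.5 mM tranylcypromine and 1 = vehicle-only wells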
Target sequence (P33261 whole entry, looked up): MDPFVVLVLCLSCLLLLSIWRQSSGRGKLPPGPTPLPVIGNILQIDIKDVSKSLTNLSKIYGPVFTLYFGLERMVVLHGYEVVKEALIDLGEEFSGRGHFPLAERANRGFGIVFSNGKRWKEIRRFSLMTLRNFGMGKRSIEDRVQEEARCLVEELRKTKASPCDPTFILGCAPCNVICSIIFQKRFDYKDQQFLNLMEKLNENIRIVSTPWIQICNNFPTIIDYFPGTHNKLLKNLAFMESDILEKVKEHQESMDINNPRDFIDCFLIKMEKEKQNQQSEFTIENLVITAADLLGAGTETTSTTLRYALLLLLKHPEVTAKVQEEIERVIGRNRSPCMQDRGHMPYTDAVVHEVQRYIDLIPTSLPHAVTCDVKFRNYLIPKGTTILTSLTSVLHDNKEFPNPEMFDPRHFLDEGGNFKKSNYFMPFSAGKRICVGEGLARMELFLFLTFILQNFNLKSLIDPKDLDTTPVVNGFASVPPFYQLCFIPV
Cav32 inh: blocks human Cav3.2 T-type calcium channel. 100,000 tested, 4% active. Cav3.2-expressing cells, Fluo-4 calcium fluorescence FDSS; active compounds read low. AID 449739. B-score at 10 µM. O95180;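 active means single-dose well whose peak fluorescence ratio is a statistical outlier from its plate by either plate-standardised score or position-corrected B-score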
CYP2C19 inhib: human CYP2C19 inhibition; P33261; CYP2C19 Supersomes, luciferin-H EGE luminescence, 30 min; inhibition, % at 5 µM; 96,000 tested, 21% active; AID 778;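 active means CYP2C19 inhibition above a set limit at 5 µM in the primary screen, cut at about 50% in these data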;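 further: plate controls were negative control wells for no effect and 2.5 mM tranylcypromine positive control for full effect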
* hit, by the source's call.

`O=c1[nH]cnc2cc(Cl)ccc12` gave Pyk2 oligo antag -1.1, CYP2C9 act 0.9, CYP2C9 inh 5, CYP2C19 act 1.1, Cav32 inh 0.26 and CYP2C19 inhib -6.
`CCCCc1ccc(NC(=O)OC)cc1` gave Pyk2 oligo antag -0.03, CYP2C9 act 0.4, CYP2C9 inh 65*, CYP2C19 act 0.5, Cav32 inh 0.019 and CYP2C19 inhib 49.
For O=C(O)c1cc(NCc2cccs2)ccc1N1CCOCC1 the results were Pyk2 oligo antag 0.28, CYP2C9 act 1, CYP2C9 inh -1, CYP2C19 act 1, Cav32 inh -0.31 and CYP2C19 inhib -2.
COC(=O)c1cccc(NC(=O)c2cccs2)c1C was read as Pyk2 oligo antag -0.44, CYP2C9 act 0.9, CYP2C9 inh 8, CYP2C19 act 0.5, Cav32 inh 0.3 and CYP2C19 inhib 52*.
For O=C(Nc1ccccc1Cl)c1cccs1 the results were Pyk2 oligo antag 0.51, CYP2C9 act 1.1, CYP2C9 inh -10, CYP2C19 act 1.1, Cav32 inh 0.51 and CYP2C19 inhib -10.
For COc1ccc2c(c1)C(C)=CC(C)(C)N2C(=O)C(C)N1C(=O)c2ccccc2C1=O (stereo unspecified) the results were Pyk2 oligo antag -1.5 and Cav32 inh -0.95.
Screening CC1(C)C(=O)Nc2ccccc2N1C(=O)COC(=O)C1CCCCC1 returned Pyk2 oligo antag 0.85, CYP2C9 act 0.4, CYP2C9 inh 61*, CYP2C19 act 0.4, Cav32 inh -5.6* and CYP2C19 inhib 62*.
COc1ccc(Oc2nc(-c3ccccc3)ncc2S(=O)(=O)c2ccccc2)cc1 was read as Pyk2 oligo antag -2.6, CYP2C9 act 0.9, CYP2C9 inh 8, CYP2C19 act 0.9, Cav32 inh -1.4 and CYP2C19 inhib 7.
Screening O=C(CCC(=O)N(Cc1ccco1)C(C(=O)NC1CCCC1)c1ccncc1)Nc1cccnc1 (stereo unspecified) returned Pyk2 oligo antag 2.4, CYP2C9 act 0.4, CYP2C9 inh 61*, CYP2C19 act 0.3, Cav32 inh 1 and CYP2C19 inhib 75*.
Screening Cc1ccc(-n2nnnc2SCC(N)=O)c(C)c1 returned Pyk2 oligo antag 0.58, CYP2C9 act 1.1, CYP2C9 inh -6, CYP2C19 act 0.9, Cav32 inh -0.016 and CYP2C19 inhib 8.
Screening Cc1cc(S(=O)(=O)N(Cc2ccccn2)Cc2ccco2)ccc1-n1cnnn1 returned Pyk2 oligo antag -0.4, CYP2C9 act 0.5, CYP2C9 inh 54*, CYP2C19 act 0.3, Cav32 inh -0.35 and CYP2C19 inhib 75*.
`COCCOC(=O)C1=C(C)NC(=O)NC1c1cn(-c2ccccc2)nc1-c1cccs1` (stereo unspecified) gave Pyk2 oligo antag -0.83, CYP2C9 act 0.3, CYP2C9 inh 70*, CYP2C19 act 0.2, Cav32 inh -1 and CYP2C19 inhib 76*.
`CCn1c(=O)cc(OCC(=O)NC2CCCCC2)c2ccccc21` gave Pyk2 oligo antag 0.41, CYP2C9 act 1.5, CYP2C9 inh -48, CYP2C19 act 0.5, Cav32 inh 0.48 and CYP2C19 inhib 49.
For O=C(Nc1ccccc1)C1(c2ccccc2)CC1(Cl)Cl (stereo unspecified) the results were Pyk2 oligo antag -2 and Cav32 inh -7.5*.
`COc1ccc(CCNC(=O)C2CCN(S(=O)(=O)c3cnc[nH]3)CC2)cc1OC` gave Pyk2 oligo antag -0.26, CYP2C9 act 0.3, CYP2C9 inh 73*, CYP2C19 act 0.8, Cav32 inh 0.098 and CYP2C19 inhib 21.
Screening Cc1nn(CCc2nc(-c3ccco3)cs2)c2[nH]c(=O)cc(C(F)(F)F)c12 returned Pyk2 oligo antag 0.02, CYP2C9 act 0.3, CYP2C9 inh 71*, CYP2C19 act 0.4, Cav32 inh -0.59 and CYP2C19 inhib 56*.
CCn1c(C(=O)NCc2ccccn2)cc2sccc21 was read as Pyk2 oligo antag 0.52, CYP2C9 act 0.7, CYP2C9 inh 27, CYP2C19 act 0.3, Cav32 inh 0.076 and CYP2C19 inhib 66*.
Screening O=C(NC1CCCCCC1)c1cccc(N2CCCC2=O)c1 returned Pyk2 oligo antag 3.1, CYP2C9 act 0.6, CYP2C9 inh 37, CYP2C19 act 0.4, Cav32 inh 0.34 and CYP2C19 inhib 57*.
For COc1ccc(N2CCN(C(=O)CN3C(=O)c4ccccc4S3(=O)=O)CC2)cc1 the results were Pyk2 oligo antag 0.04, CYP2C9 act 1, CYP2C9 inh 2, CYP2C19 act 1, Cav32 inh 0.002 and CYP2C19 inhib -1.
O=C(C1=C[C@H](c2ccccc2)C[C@H](OCCCCO)O1)N1CCOCC1 was read as Cav32 inh 0.67.
For O=C(O)C1C2C=CC(O2)C1C(=O)NCCC1=CCCCC1 (stereo unspecified) the results were Pyk2 oligo antag -0.56 and Cav32 inh 0.29.
COc1ccc(C(=O)Oc2ccc(C(C)=O)cc2)c(OC)c1 was read as Pyk2 oligo antag 0.2, CYP2C9 act 1, CYP2C9 inh 3, CYP2C19 act 0.4, Cav32 inh 0.47 and CYP2C19 inhib 59*.
Screening O=C1Nc2ccc(S(=O)(=O)N3CCCCCC3)c3cccc1c23 returned CYP2C9 act 0.6, CYP2C9 inh 43, CYP2C19 act 0.2, Cav32 inh -1.9 and CYP2C19 inhib 79*.
`O=C(c1ccco1)N(CC1CCCO1)c1nc(-c2ccccc2)cs1` (stereo unspecified) gave Pyk2 oligo antag -2, CYP2C9 act 0.2, CYP2C9 inh 85*, CYP2C19 act 0.1, Cav32 inh -3.1* and CYP2C19 inhib 87*.
`CNc1cc(CS(=O)c2ccccc2)nc(-c2ccccc2)n1` (stereo unspecified) gave Pyk2 oligo antag 0.99, CYP2C9 act 1, CYP2C9 inh 3, CYP2C19 act 0.1, Cav32 inh 1.1 and CYP2C19 inhib 93*.
CCO[C@@H]1OC(C(=O)NCc2nc3ccccc3[nH]2)=C[C@H](c2coc3ccccc3c2=O)[C@H]1CCCO was read as Cav32 inh 0.36.
`COc1ccccc1S(=O)(=O)Cc1ccc(C(=O)NCCN2CCCCCC2)o1` gave CYP2C9 act 1.1, CYP2C9 inh -7, CYP2C19 act 1.2, Cav32 inh 0.8 and CYP2C19 inhib -17.
For Cc1ccc(C2CC(c3cccs3)=NN2C(=O)CSC2=NN3CCCC(=O)N=C3S2)cc1 (stereo unspecified) the results were CYP2C9 act 0.2, CYP2C9 inh 82*, CYP2C19 act 0.1, Cav32 inh -1.1 and CYP2C19 inhib 91*.
`CC(C)(C)C(=O)/C(=C\c1ccc([N+](=O)[O-])cc1)n1cncn1` gave Cav32 inh -0.18.
